Laboratory results from PubChem BioAssay AID1159580 (chemical genetic matrix, 2015).
The campaign covered roughly 5,500 compounds. About 2,000 (36%) were called active. About 18% were inconclusive and are not listed. Cut-off read from the data, not from the text of the source: active = normalized growth mostly below about 0.91 (no sharp cut-off); inconclusive = no clear call, values can overlap the other calls; inactive = mostly above about 0.92. The list shows a part of the results.

Experiment: chemical genetic growth profiling, strain panel (AID 1159580);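 note: tested at 20 µM; growth read once vehicle control cultures reached saturation at 30 °C; 1 = growth at the plate median or of vehicle wells; lower values mean less growth of the strain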
Settings: growth OD

Measured: normalized growth

CNC(=O)O/N=C\C(C)(C)SC
inactive: S. cerevisiae deletion strains, locus YJR043C, strain POL32, active compounds read low 1.03 | S. cerevisiae deletion strains, locus YJR075W, strain HOC1, active compounds read low 1.02 | S. cerevisiae deletion strains, locus YKL009W, strain mrt4, active compounds read low 1.02 | S. cerevisiae deletion strains, locus YKL068W, active compounds read low 0.998 | S. cerevisiae deletion strains, locus YKL085W, strain MDH1 (second series), active compounds read low 0.996 | S. cerevisiae deletion strains, locus YKL085W, strain MDH1, active compounds read low 0.996 | S. cerevisiae deletion strains, locus YKL160W, strain elf1, active compounds read low 1 | S. cerevisiae deletion strains, locus YKL190W, strain CNB1, active compounds read low 0.991 | S. cerevisiae deletion strains, locus YKR001C, strain vps1, active compounds read low 1.01 | S. cerevisiae deletion strains, locus YKR026C, strain gcn3, active compounds read low 1 | S. cerevisiae deletion strains, locus YKR091W, strain srl3, active compounds read low 1 | S. cerevisiae deletion strains, locus YLL001W, strain dnm1, active compounds read low 0.988 | S. cerevisiae deletion strains, locus YLL026W, active compounds read low 0.997 | S. cerevisiae deletion strains, locus YLL041C, strain sdh2, active compounds read low 1 | S. cerevisiae deletion strains, locus YLR027C, strain aat2, active compounds read low 1.01 | S. cerevisiae deletion strains, locus YLR039C, strain RIC1, active compounds read low 1.02 | S. cerevisiae deletion strains, locus YLR058C, strain SHM2, active compounds read low 1.01 | S. cerevisiae deletion strains, locus YLR102C, strain apc9, active compounds read low 0.986 | S. cerevisiae deletion strains, locus YLR221C, strain rsa3, active compounds read low 1.01 | S. cerevisiae deletion strains, locus YLR258W, strain gsy2, active compounds read low 0.996 | S. cerevisiae deletion strains, locus YLR262C, strain YPT6 (second series), active compounds read low 1.01 | S. cerevisiae deletion strains, locus YLR262C, strain YPT6, active compounds read low 1.06 | S. cerevisiae deletion strains, locus YLR268W, strain sec22, active compounds read low 0.991 | S. cerevisiae deletion strains, locus YLR320W, strain mms22, active compounds read low 0.999 | S. cerevisiae deletion strains, locus YLR330W, strain CHS5, active compounds read low 1.01 | S. cerevisiae deletion strains, locus YLR342W, strain FKS1 (second series), active compounds read low 1 | S. cerevisiae deletion strains, locus YLR342W, strain FKS1, active compounds read low 1 | S. cerevisiae deletion strains, locus YLR357W, strain rsc2, active compounds read low 0.986 | S. cerevisiae deletion strains, locus YLR370C, strain arc18, active compounds read low 1.01 | S. cerevisiae deletion strains, locus YLR371W, strain rom2, active compounds read low 0.978 | S. cerevisiae deletion strains, locus YLR384C, strain iki3, active compounds read low 0.991 | S. cerevisiae deletion strains, locus YLR418C, strain cdc73, active compounds read low 1.01 | S. cerevisiae deletion strains, locus YML016C, strain PPZ1, active compounds read low 1.01 | S. cerevisiae deletion strains, locus YML032C, strain rad52, active compounds read low 0.993 | S. cerevisiae deletion strains, locus YML120C, strain ndi1, active compounds read low 1.01 | S. cerevisiae deletion strains, locus YML124C, strain tub3, active compounds read low 0.996 | S. cerevisiae deletion strains, locus YMR058W, strain fet3, active compounds read low 1.01 | S. cerevisiae deletion strains, locus YMR078C, strain ctf18, active compounds read low 0.992 | S. cerevisiae deletion strains, locus YMR125W, strain sto1, active compounds read low 0.996 | S. cerevisiae deletion strains, locus YMR129W, active compounds read low 1.01 | S. cerevisiae deletion strains, locus YMR205C, strain PFK2, active compounds read low 0.975 | S. cerevisiae deletion strains, locus YMR223W, strain ubp8, active compounds read low 0.995 | S. cerevisiae deletion strains, locus YMR231W, strain pep5, active compounds read low 1 | S. cerevisiae deletion strains, locus YMR263W, strain SAP30, active compounds read low 1.01 | S. cerevisiae deletion strains, locus YMR307W, strain GAS1, active compounds read low 1.02 | S. cerevisiae deletion strains, locus YNL067W, strain RPL9B, active compounds read low 1.01 | S. cerevisiae deletion strains, locus YNL071W, strain lat1, active compounds read low 1.01 | S. cerevisiae deletion strains, locus YNL128W, strain TEP1, active compounds read low 1.01 | S. cerevisiae deletion strains, locus YNL153C, strain GIM3, active compounds read low 1 | S. cerevisiae deletion strains, locus YNL209W, strain ssb2, active compounds read low 1.01 | S. cerevisiae deletion strains, locus YNL233W, strain BNI4, active compounds read low 1.02 | S. cerevisiae deletion strains, locus YNL248C, strain rpa49, active compounds read low 0.992 | S. cerevisiae deletion strains, locus YNL250W, strain rad50, active compounds read low 0.989 | S. cerevisiae deletion strains, locus YNL271C, strain bni1, active compounds read low 0.992 | S. cerevisiae deletion strains, locus YNL298W, strain CLA4, active compounds read low 0.983 | S. cerevisiae deletion strains, locus YNL307C, strain MCK1, active compounds read low 0.989 | S. cerevisiae deletion strains, locus YNL322C, strain KRE1 (second series), active compounds read low 0.999 | S. cerevisiae deletion strains, locus YNL322C, strain KRE1, active compounds read low 1.01 | S. cerevisiae deletion strains, locus YNR049C, strain mso1, active compounds read low 1 | S. cerevisiae deletion strains, locus YNR052C, strain pop2, active compounds read low 0.987 | S. cerevisiae deletion strains, locus YOL006C, strain TOP1, active compounds read low 1.1 | S. cerevisiae deletion strains, locus YOL012C, strain htz1 0.971 | S. cerevisiae deletion strains, locus YOL147C, strain pex11, active compounds read low 0.981 | S. cerevisiae deletion strains, locus YOR001W, strain rrp6, active compounds read low 1.01 | S. cerevisiae deletion strains, locus YOR061W, strain CKA2, active compounds read low 1 | S. cerevisiae deletion strains, locus YOR069W, strain VPS5, active compounds read low 0.998 | S. cerevisiae deletion strains, locus YOR070C, strain gyp1, active compounds read low 1 | S. cerevisiae deletion strains, locus YOR080W, strain dia2, active compounds read low 0.996 | S. cerevisiae deletion strains, locus YOR083W, strain WHI5, active compounds read low 0.999 | S. cerevisiae deletion strains, locus YOR106W, strain vam3, active compounds read low 0.996 | S. cerevisiae deletion strains, locus YOR136W, strain idh2, active compounds read low 1.01 | S. cerevisiae deletion strains, locus YOR144C, strain elg1, active compounds read low 0.983 | S. cerevisiae deletion strains, locus YOR184W, strain ser1, active compounds read low 1 | S. cerevisiae deletion strains, locus YOR265W, strain rbl2, active compounds read low 1.03 | S. cerevisiae deletion strains, locus YOR270C, strain vph1, active compounds read low 1 | S. cerevisiae deletion strains, locus YOR290C, strain snf2, active compounds read low 0.994 | S. cerevisiae deletion strains, locus YOR316C, strain cot1, active compounds read low 0.987 | S. cerevisiae deletion strains, locus YPL051W, strain arl3, active compounds read low 1 | S. cerevisiae deletion strains, locus YPL055C, strain LGE1, active compounds read low 1.05 | S. cerevisiae deletion strains, locus YPL078C, strain atp4, active compounds read low 1 | S. cerevisiae deletion strains, locus YPL106C, strain sse1, active compounds read low 0.996 | S. cerevisiae deletion strains, locus YPL240C, strain hsp82, active compounds read low 1.01 | S. cerevisiae deletion strains, locus YPL241C, strain CIN2, active compounds read low 0.999 | S. cerevisiae deletion strains, locus YPR119W, strain clb2, active compounds read low 0.986 | S. cerevisiae deletion strains, locus YPR141C, strain kar3, active compounds read low 0.996 | S. cerevisiae deletion strains, locus YPR163C, strain tif3, active compounds read low 0.983 | S. cerevisiae deletion strains, locus YPR167C, strain met16, active compounds read low 0.99 | S. cerevisiae deletion strains, strain wtn01, active compounds read low 0.997 | S. cerevisiae strains, strain wild type, active compounds read low 1
